Test [1] in a line: compound effects on lung adenocarcinoma cell viability – A549, calcein-AM fluorescence, 48 h, basal, profiling panel (AID 1162). Also: test concentration not given here. Particulars: higher = more signal.
Test [2] is described as follows: compound effects on differentiated 3T3-L1 adipocyte viability – cell-based, 3T3-L1 adipocytes, calcein-AM fluorescence, 48 h, basal, profiling panel (AID 1163). Also: test concentration not given here. Particulars: 3T3-L1 adipocytes viability, higher = more signal.
The nature of test [3]: compound effects on hepatocellular carcinoma cell viability – HepG2, calcein-AM fluorescence, 48 h, basal, profiling panel (AID 1164). Also: test concentration not given here. Particulars: higher = more signal.
Test [4] is described as follows: compound effects on multiple myeloma cell viability – MM1S, calcein-AM fluorescence, 48 h, basal, profiling panel (AID 1165).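 Also: viability of MM1S multiple myeloma cells under basal unstimulated conditions; test concentration not given here.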 Particulars: higher = more signal.
The nature of test [5]: calcein-AM signal in unstimulated myeloma cells – cell-based, calcein-AM fluorescence, 48 h, PK04 Diversity Set, profiling panel (AID 1166).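 Also: cells grown under basal conditions without added stimulus; test concentration not given here.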 Conditions: RPMI8226 myeloma viability, higher = more signal.
Test [6] in a line: JC-1 mitochondrial signal, unstimulated HepG2 cells – cell-based, JC-1 fluorescence, 24 h, 100 nL compound, profiling panel (AID 1167). Also: test concentration not given here. Particulars: HepG2 mitochondrial potential, higher = more signal.
Test [7] can be described thus: JC-1 mitochondrial signal, unstimulated adipocytes – cell-based, JC-1 fluorescence, 3T3-L1 adipocytes, 24 h, 100 nL compound, profiling panel (AID 1168). Also: test concentration not given here. Conditions: JC-1 mitochondrial fluorescence, higher = more signal, called active from +8 up or from −8 down.
Test [8] can be described thus: JC-1 mitochondrial signal, unstimulated myeloma cells – cell-based, JC-1 fluorescence, RPMI8226, 24 h, 100 nL compound, profiling panel (AID 1169). Also: test concentration not given here. Particulars: JC-1 mitochondrial potential fluorescence, higher = more signal.
The nature of test [9]: JC-1 mitochondrial signal, unstimulated MM1S myeloma – cell-based, JC-1 fluorescence, 24 h, 100 nL compound, profiling panel (AID 1170). Also: test concentration not given here. Particulars: MM1S mitochondrial potential, higher = more signal.
Test [10] can be described thus: resazurin metabolic signal in A549 cells – cell-based, resazurin fluorescence, 24 h, PK04 Diversity Set, profiling panel (AID 1171). Also: test concentration not given here. Particulars: A549 viability, higher = more signal, called active from +8 up or from −8 down.
Test [11] in a line: resazurin metabolic signal in HepG2 cells – cell-based, resazurin fluorescence, 24 h, PK04 Diversity Set, profiling panel (AID 1172). Also: test concentration not given here. Conditions: HepG2 viability, higher = more signal.
A short description of test [12]: budding yeast growth changes without added modifier – OD600, strain BY4716, 24 h, basal condition, primary screen (AID 1173). Particulars: S. cerevisiae BY4716 growth, OD600, 24 h; higher = more signal, called active from +8 up or from −8 down.
Test [13] in a line: viability profiling in MM1S myeloma cells – cell-based, resazurin fluorescence, basal, 24 h, PK04 Diversity Set, profiling panel (AID 1174). Also: test concentration not given here. Conditions: higher = more signal, called active from +8 up or from −8 down. On the technique in general: The colour change of resazurin is a common sign of viable cells or microbes.
The target of test [14] is Dihydroorotate dehydrogenase (quinone), mitochondrial (Plasmodium falciparum (isolate 3D7)) (UniProt Q08210). Put plainly: inhibition of P. falciparum DHODH – biochemical, C-terminal His tag, absorbance 600 nm, primary screen (AID 1175).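 Also: recombinant parasite enzyme with a five histidine tag at its C terminus; test concentration not given here.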 Conditions: PfDHODH enzyme, DCIP absorbance 600 nm; higher = more signal, called active from +8 up or from −8 down.
The nature of test [15]: growth modulation of vineyard yeast isolate – strain RM11-1a, OD600, basal, 24 h, primary screen (AID 1177).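 Also: cultures grown under basal conditions with no added stressor; test concentration not given here.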 Particulars: S. cerevisiae RM11-1a growth, OD600, 24 h; higher = more signal, called active from +8 up or from −8 down.
Test [16] can be described thus: growth of efflux-deficient E. coli DRC39 – strain DRC39, OD650, 24 h, E. coli filamentation inducers, primary screen (AID 1178).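 Also: growth measured as culture turbidity by optical density at 650 nm; test concentration not given here.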 Conditions: E. coli DRC39 acrAB, higher = more signal, called active from +8 up or from −8 down.
A short description of test [17]: growth of efflux-deficient E. coli DRC39 – strain DRC39, OD650, 48 h, E. coli filamentation inducers, primary screen (AID 1179).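 Also: screen aims at cell division blockers that make cells filament.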 Conditions: E. coli DRC39 delta-acrAB growth, higher = more signal, called active from +8 up or from −8 down.
A short description of test [18]: viability profiling in RPMI8226 myeloma cells – cell-based, resazurin fluorescence, basal, 24 h, PK04 Diversity Set, profiling panel (AID 1180).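 Also: RPMI8826 multiple myeloma cell line at 5000 cells per well; test concentration not given here.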 Conditions: higher = more signal.
Test [19] deals with E3 ubiquitin-protein ligase XIAP (Homo sapiens) (UniProt P98170). The test is described as follows: small molecules binding XIAP protein – biophysical, small-molecule microarray, fluorescence 635 nm, primary screen (AID 1181).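 Also: score merges 667 nm emission and signal to noise over triplicate slides.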 Conditions: higher = more signal.

Molecules are shown by their SMILES. Calls of active or inactive are those of the source.

Chain of Dihydroorotate dehydrogenase (quinone), mitochondrial (Plasmodium falciparum (isolate 3D7)) (Q08210 whole entry, looked up): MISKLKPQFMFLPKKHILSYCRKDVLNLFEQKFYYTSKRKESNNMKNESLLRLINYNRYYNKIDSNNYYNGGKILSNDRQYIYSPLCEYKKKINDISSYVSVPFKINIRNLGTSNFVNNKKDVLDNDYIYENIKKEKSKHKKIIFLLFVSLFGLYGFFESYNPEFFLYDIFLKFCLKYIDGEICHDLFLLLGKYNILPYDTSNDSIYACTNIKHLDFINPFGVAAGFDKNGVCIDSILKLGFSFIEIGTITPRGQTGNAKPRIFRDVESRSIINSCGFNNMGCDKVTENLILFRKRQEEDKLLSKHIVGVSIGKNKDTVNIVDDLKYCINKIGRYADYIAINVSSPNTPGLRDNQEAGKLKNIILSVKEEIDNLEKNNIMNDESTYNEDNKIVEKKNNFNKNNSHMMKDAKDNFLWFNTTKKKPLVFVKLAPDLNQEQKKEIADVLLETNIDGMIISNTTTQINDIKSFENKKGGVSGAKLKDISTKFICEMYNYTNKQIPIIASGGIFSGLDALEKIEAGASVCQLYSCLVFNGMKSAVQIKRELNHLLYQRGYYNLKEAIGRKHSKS
Chain of E3 ubiquitin-protein ligase XIAP (Homo sapiens) (P98170 whole entry, looked up): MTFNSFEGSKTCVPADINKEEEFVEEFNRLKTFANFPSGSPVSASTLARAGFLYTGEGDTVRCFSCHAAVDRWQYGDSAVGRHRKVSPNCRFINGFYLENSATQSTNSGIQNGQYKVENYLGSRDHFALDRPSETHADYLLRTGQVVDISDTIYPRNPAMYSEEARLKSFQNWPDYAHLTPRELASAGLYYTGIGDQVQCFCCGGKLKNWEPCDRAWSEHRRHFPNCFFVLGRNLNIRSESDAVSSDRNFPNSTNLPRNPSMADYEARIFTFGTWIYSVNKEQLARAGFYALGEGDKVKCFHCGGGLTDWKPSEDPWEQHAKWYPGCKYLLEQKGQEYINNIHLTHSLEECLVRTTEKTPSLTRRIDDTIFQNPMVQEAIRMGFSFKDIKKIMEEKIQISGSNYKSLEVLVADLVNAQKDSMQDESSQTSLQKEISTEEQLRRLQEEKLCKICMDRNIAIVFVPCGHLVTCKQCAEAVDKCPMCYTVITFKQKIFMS

As to `C=CCC1=C[C@H]2[C@H]([C@@H]3C=C[C@]2(CC=C)C(=O)[C@]32CO2)[C@@]2(CO2)C1=O`, the z-score in test [1] is -0.135; in [2] it was 0.916; in [3], -0.732; in test [4], -3.16; in test [5] it was -2.93; in [6], 0.896. Moreover, the z-score was 1.54 (inactive) in [7]; -0.201 in test [8]; -2.08 in test [9]; -1.33 (inactive) in test [10]; 0.177 in test [11]; -15.3 (active) in [12]. For the same compound, the z-score in test [13] was -1.92 (inactive); in test [15], -0.763 (inactive); in [16], 2.57 (inactive); in test [17], 1.51 (inactive); in test [18] it was -1.12. The composite z-score in [14] is -0.491 (inactive); in test [19] it was 0.147.

For the compound `CO[C@H]1COC(=O)[C@H](C)COC(=O)[C@H](Cc2ccccc2)NC(=O)CC=C[C@H]1C`, the z-score is 0.219 in [1]; -0.0092 in [2]; 0.284 in test [3]; -0.0516 in test [4]; 1.14 in test [5]; 0.744 in [6]. Further, the z-score is 0.854 (inactive) in test [7]; 0.433 in [8]; 0.213 in test [9]; -0.36 (inactive) in test [10]; 0.492 in test [11]; -1.3 (inactive) in test [12]. The z-score in test [13] was 0.62 (inactive); in [15] it was -0.954 (inactive); in test [16], 0.192 (inactive); in [17], 0.144 (inactive); in test [18], 0.254. Also, the results for the composite z-score in [14] and in [19] were -0.393 (inactive) and -0.267, respectively.

For the compound `CO[C@H]1COC(=O)CC=C[C@@H](C)COC(=O)[C@@H](C)NC(=O)CC=C[C@@H]1C`, the z-score in test [1] is 0.43; in [2] it was 0.688; in [3], 1.37; in test [4], 0.344; in test [5] it was 0.615; in [6] it was 1.24. For the same compound, the z-score in test [7] was 1.87 (inactive); in [8], -0.258; in test [9], 1.52; in test [10], 0.372 (inactive); in test [11], 0.931; in test [12] it was -2.02 (inactive). Moreover, the z-score in test [13] is 1.13 (inactive); in test [15], -4.97 (inactive); in [16], 0.236 (inactive); in [17], -1.28 (inactive); in test [18], 0.181. Also, the figures for the composite z-score in test [14] and in test [19] were -0.0214 (inactive) and -0.216, respectively.

Take `[N-]=[N+]=NCc1ccccc1C[C@@]1(C(=O)N2CCOCC2)N=C(c2ccc(OCCCO)cc2)O[C@@H]1c1ccccc1N=[N+]=[N-]`: the z-score in test [1] was -0.884; in test [2] it was 0.913; in test [3], -0.848; in [4], -2.19; in test [5], -2.3; in test [6] it was 0.944. The z-score in test [7] was 1.11 (inactive); in test [8], -0.982; in test [9], -0.891; in [10], -1.75 (inactive); in test [11], 0.164; in test [12] it was -1.37 (inactive). Moreover, the z-score was -1.22 (inactive) in [13]; 1.12 (inactive) in test [15]; 2.06 (inactive) in test [16]; 0.612 (inactive) in [17]; -1.62 in [18]. In addition, the figures for the composite z-score in test [14] and in test [19] were 0.503 (inactive) and 0.152, respectively.

Consider `C=CCN(C(=O)C1N(c2ccc(CCO)cc2)C(=O)C2C(C(=O)O)C3C=CC21O3)C(C)(C)C` (stereo not given), for which the z-score in test [1] was 0.478; in [2], 1.86; in test [3], 0.134; in test [4] it was 1.69; in test [5], -0.265; in test [6], 0.556. In addition, the z-score is 2.37 (inactive) in test [7]; 0.0149 in test [8]; 1.08 in test [9]; -1.3 (inactive) in test [10]; 0.43 in test [11]; -1.39 (inactive) in test [12]. For the same compound, the z-score in test [13] is 1.06 (inactive); in [15], -1.41 (inactive); in test [16] it was 1.44 (inactive); in test [17], 0.94 (inactive); in test [18], 0.327. Further, the composite z-score is -0.363 (inactive) in test [14] and -0.253 in test [19].

Regarding `COCC(=C=CC[C@H](O)c1ccc(OCCO)cc1)C[C@H](O)c1ccccn1`, the z-score in [1] was 0.905; in test [2], -0.518; in test [3], 0.0126; in test [4] it was 0.682; in [5], 0.237; in test [6], 1.79. Further, the z-score is 1.09 (inactive) in [7]; -0.145 in [8]; -0.116 in test [9]; 1.02 (inactive) in [10]; 0.959 in test [11]; -0.413 (inactive) in [12]. Moreover, the z-score in [13] is 1.33 (inactive); in test [15] it was 0.275 (inactive); in test [16] it was 1.74 (inactive); in test [17], 1.21 (inactive); in test [18] it was 0.827. In addition, the composite z-score in test [14] was -0.86 (inactive); in test [19], -0.02.

With `CO[C@H]1COC(=O)CC=C[C@H](C)[C@@H](OC)COC(=O)CC=C[C@@H]1C`, the z-score is 1.09 in test [1]; 0.569 in [2]; 1.06 in [3]; 0.244 in test [4]; 0.859 in test [5]; 1.36 in [6]. Besides, the z-score was 0.425 (inactive) in test [7]; -0.36 in test [8]; 0.758 in test [9]; 0.99 (inactive) in test [10]; 1.4 in test [11]; -1.65 (inactive) in test [12]. The z-score was 1.18 (inactive) in test [13]; -1.38 (inactive) in test [15]; 1.2 (inactive) in [16]; 1.21 (inactive) in [17]; 0.749 in test [18]. Besides, the results for the composite z-score in [14] and in test [19] were 0.522 (inactive) and -0.199, respectively.

For the compound `COc1cc2c(cc1OC)CN(C(=O)[C@@H]1[C@H]3C(=O)O[C@H](c4ccccc4)[C@H](c4ccccc4)N3[C@H](c3ccccc3OCCO)[C@@]13C(=O)Nc1ccccc13)CC2`, the z-score in test [1] is -0.225; in test [2], 1.85; in [3] it was -0.174; in test [4], -0.998; in test [5], -0.622; in test [6], 0.648. The z-score in test [7] was 3.09 (inactive); in test [8], -0.509; in test [9], 0.0343; in test [10], 0.872 (inactive); in [11], 0.193; in test [12], 1.34 (inactive). In addition, the z-score was 0.255 (inactive) in test [13]; 3.1 (inactive) in test [15]; 0.392 (inactive) in test [16]; 0.952 (inactive) in test [17]; 0.105 in test [18]. Besides, the composite z-score was -0.495 (inactive) in [14] and -0.127 in [19].

As to `COCCOC(=O)N1C(=O)[C@@]2(c3cc(C#CCNC(N)=O)ccc31)[C@H](c1ccc(OCCO)cc1)N1[C@H](c3ccccc3)[C@H](c3ccccc3)OC(=O)[C@H]1[C@@H]2C(=O)N1CCCCCCC1`, the z-score in test [1] was 0.118; in test [2] it was 1.97; in test [3], -0.164; in test [4], -0.115; in [5], 0.269; in [6], -0.411. For the same compound, the z-score was -3.07 (inactive) in test [7]; -0.659 in [8]; -1.11 in test [9]; 0.643 (inactive) in [10]; 0.377 in test [11]; 1.52 (inactive) in [12]. For the same compound, the z-score is 1.2 (inactive) in test [13]; 2 (inactive) in test [15]; -0.132 (inactive) in test [16]; 0.538 (inactive) in test [17]; 1.41 in [18]. The values for the composite z-score in test [14] and in test [19] were 0.0238 (inactive) and -0.0559, respectively.

`O=C(CS)NCCCCCNC(=O)[C@H]1C[C@H]2C(=O)N3CCC[C@H]3C(=O)N2[C@H]1c1ccc(O)cc1`: the z-score is 0.931 in test [1]; -0.172 in [2]; -0.0292 in test [3]; 0.965 in [4]; -0.0858 in [5]; 1.89 in test [6]. The z-score in test [7] is 0.797 (inactive); in test [8], 0.34; in [9] it was -0.235; in [10], 0.641 (inactive); in test [11], 0.743; in test [12], -1.04 (inactive). In addition, the z-score was 0.613 (inactive) in test [13]; -0.881 (inactive) in test [15]; 1.2 (inactive) in test [16]; 1.34 (inactive) in test [17]; 1.09 in test [18]. In addition, the values for the composite z-score in [14] and in test [19] were -0.581 (inactive) and -0.02, respectively.

The record behind these values is PubChem BioAssay.
